Our source for the Potency, outcome and activity change, positive = activation values is PubChem BioAssay (Tox21).

SMILES strings stand for the structures. Values joined by “and” are separate entries in the source; they are usually repeats but may differ in a detail not shown here. Equal values may be shown once. Inconclusive results are not listed. Some compounds were tested as several samples or in several runs, with calls that do not always agree. Active and inactive are the calls of the source. Unless noted, calls follow the shape of the dose curve; as a rule, active = well fitted curve in the direction sought with a large enough effect in the repeat runs; inconclusive = weak or mixed curves; inactive = no such curve, though single readings can be large; an effect the other way counts as inactive or inconclusive.

Assay [1] in a line: qHTS assay to identify small molecule antagonists of the estrogen related receptor (ERR) signaling pathway from Tox21 library - cell viability counter screen (AID 1224834). Also: nearly all actives have a fitted effect of over 30% in size. The procedure, abridged:
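ERR reporter cells were plated 6 h before compound addition, then exposed to test compounds in DMSO for 17.5 h at 37 C. Viability was read as CellTiter-Fluor fluorescence after a 30-minute incubation at 37 C.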
Background: qHTS replaces the single test concentration by a dilution series.

Assay [2] concerns the target Luciferin 4-monooxygenase (Photinus pyralis) (UniProt P08659). Nature of the assay: qHTS assay to identify small molecule inhibitors of firefly luciferase (AID 1224835). Also: nearly all actives have a fitted effect of over 25% in size. Also: potency is read from the fitted curve at half-maximal effect. The procedure, abridged: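 Biochemical qHTS: compounds run as interplate titrations against purified firefly enzyme, with D-luciferin and ATP each at its KM concentration. Light output recorded by CCD imaging.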

A short description of assay [3]: qHTS assay to identify small molecule agonists of the constitutive androstane receptor (CAR) signaling pathway - cell viability counter screen (AID 1224836). Also: nearly all actives have a fitted effect of over 45% in size. A digest of the protocol: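 Using CellTiter-Fluor, viability of HepG2 cells harbouring hCAR and CYP2B6-2.2kb was measured following 23 h incubation with a 15-concentration compound series plus PK11195 (0.75 uM final).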

Assay [4] in a line: qHTS assay to identify small molecule antagonists of the constitutive androstane receptor (CAR) signaling pathway - cell viability counter screen (AID 1224837). Also: nearly all actives have a fitted effect of over 45% in size. A digest of the protocol:
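HepG2 cells stably expressing hCAR and a CYP2B6-2.2kb reporter were plated and pre-incubated 4 hr at 37 C/5% CO2, then given compounds at 15 concentrations plus 50 nM CITCO (final). After 23 hr, viability was read by CellTiter-Fluor fluorescence.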

Assay [5] addresses Nuclear receptor subfamily 1 group I member 3 (Homo sapiens) (UniProt Q14994). Put plainly: qHTS assay to identify small molecule antagonists of the constitutive androstane receptor (CAR) signaling pathway (AID 1224838). Also: nearly all actives have a fitted effect of over 40% in size. Also: potency is read from the fitted curve at half-maximal effect. The procedure, abridged:
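HepG2 cells stably co-transfected with hCAR and a CYP2B6-2.2kb luciferase reporter were seeded 4 h before compound addition at 15 concentrations. Cells were stimulated with 50 nM CITCO (final) for 24 h at 37 C; luciferase luminescence was then read.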

For assay [6] the target is unchanged. Nature of the assay: qHTS assay to identify small molecule agonists of the constitutive androstane receptor (CAR) signaling pathway (AID 1224839). Also: nearly all actives have a fitted effect of over 15% in size. Also: potency is read from the fitted curve at half-maximal effect.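 As to activation: HepG2 cells stably carrying human CAR and a CYP2B6 luciferase reporter.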 The procedure, abridged: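 Double-stable HepG2 cells (hCAR, CYP2B6-2.2kb) seeded 4 h before compound addition. Exposure 24 h with 0.75 uM PK11195 final. Luciferase detected by ONE-Glo.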
A short description of assay [7]: qHTS assay to identify small molecule antagonists of the estrogen related receptor signaling pathway with the pleiotropic PPARgamma coactivator (PGC) from Tox21 10K library - cell viability counter screen (AID 1224840; active = well fitted cell-killing curve with a large enough effect in the repeat runs, not every such curve was filed as active; also: nearly all actives have a fitted effect of over 40% in size). The procedure, abridged: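 PGC/ERR cells were seeded at 2,000 cells/well and left 6 hours at 37 C/5% CO2 before pin-tool addition of compounds in DMSO. After 17.5 hours at 37 C, CellTiter-Fluor was added and fluorescence read 30 minutes later.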

Assay [8] is described as follows: qHTS assay to identify small molecule antagonists of the estrogen related receptor signaling pathway with the pleiotropic PPARgamma coactivator (PGC) from Tox21 10K library (AID 1224841; call rule not given here; also: actives are mostly falling curves and most rising ones were filed inactive; nearly all actives have a fitted effect of over 50% in size; also: potency is read from the fitted curve at half-maximal effect). A digest of the protocol:
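PGC/ERR reporter cells were seeded at 2,000 cells/well and held 6 hours at 37 C/5% CO2 before pin-tool addition of compounds in DMSO. After 18 hours at 37 C, One-Glo was added and luminescence read after 30 minutes at room temperature.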

Assay [9] is described as follows: qHTS assay to identify small molecule agonists of the estrogen related receptor signaling pathway with the pleiotropic PPARgamma coactivator (PGC) from Tox21 10K library (AID 1224842). Also: nearly all actives have a fitted effect of over 15% in size. Also: potency is read from the fitted curve at half-maximal effect. A digest of the protocol: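 PGC/ERR reporter cell line, 2,000 cells per well, incubated 6 h at 37 C before 23 nL compound in DMSO was added. After 18 h at 37 C, One-Glo luminescence read following 30 min at room temperature.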

In assay [10] the target is Thyrotropin receptor (Homo sapiens) (UniProt P16473). Put plainly: qHTS assay to identify small molecule agonists of the thyroid stimulating hormone receptor (TSHR) signaling pathway (AID 1224843; calls by dose curve; also: nearly all actives have a fitted effect of over 45% in size). The procedure, abridged:
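TSHR-HEK293 cells in agonist mode, 30 min room-temperature step, then cAMP measured by competitive HTRF (cAMP-d2 with anti-cAMP cryptate) after 1 h at room temperature. Tested at 15 concentrations in triplicate.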

Assay [11] is described as follows: qHTS assay to identify small molecule agonists of the hypoxia (HIF-1) signaling pathway - cell viability counter screen (AID 1224844; calls by dose curve; also: nearly all actives have a fitted effect of over 50% in size; also: potency is read from the fitted curve at half-maximal effect). A digest of the protocol:
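HRE-bla ME-180 cells in medium with 0.5% dialyzed FBS were preincubated 5 hrs at 37C, exposed to compounds for 17 hrs, then viability was read as CellTiter-Glo luminescence after 30 min at room temperature, in the reporter wells.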

Assay [12] is described as follows: qHTS assay to identify small molecule agonists of H2AX (AID 1224845; active = well fitted activation curve with a large enough effect in the signal ratio in the repeat runs, not every such curve was filed as active; the % refers to the signal ratio). A digest of the protocol:
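Wild-type CHO-K1 cells, plated overnight, exposed 3hr at 37C to 15 concentrations (0.76% DMSO final). Lysed, then HTRF anti-pH2AX (S139) cryptate and anti-H2AX-d2 antibodies, 24 hr room temperature; 665/620 nm emission read.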

The nature of assay [13]: qHTS assay to identify small molecule agonists of the hypoxia (HIF-1) signaling pathway (AID 1224846; active = well fitted activation curve with a large enough effect in the signal ratio in the repeat runs, not every such curve was filed as active; the % refers to the signal ratio). A digest of the protocol:
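HRE-bla ME-180 cells (beta-lactamase reporter under hypoxia response element) were plated at 2,000 cells/well in medium with 0.5% dialyzed FBS, rested 5 hrs, then given compounds in DMSO for 17 hrs at 37C, 5% CO2. Reporter induction was read with CCF4-AM FRET substrate.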

Assay [14] is described as follows: qHTS assay to identify small molecule agonists of H2AX - cell viability counter screen (AID 1224847; calls by dose curve; also: nearly all actives have a fitted effect of over 30% in size; also: potency is read from the fitted curve at half-maximal effect). A digest of the protocol: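 Quantitative HTS viability measurement: CHO-K1 wild-type cells in serum (10% FBS) medium, short 3 hr drug exposure at 37C with 0.76% DMSO, CellTiter-Glo luminescent detection.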
Assay [15] can be described thus: qHTS assay to identify small molecule antagonists of the estrogen related receptor (ERR) signaling pathway from Tox21 library (AID 1224848). Also: nearly all actives have a fitted effect of over 50% in size. Also: potency is read from the fitted curve at half-maximal effect. The procedure, abridged:
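ERR reporter cell line (from NTP) seeded 2,000 cells/well, rested 6 h at 37 C/5% CO2, then pin-dosed with compounds in DMSO. After 18 h at 37 C, ONE-Glo added; luminescence read after 30 min at room temperature.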

Assay [16] can be described thus: qHTS assay to identify small molecule agonists of the estrogen related receptor (ERR) signaling pathway from Tox21 library (AID 1224849; calls by dose curve; also: nearly all actives have a fitted effect of over 15% in size). To be noted: ERR reporter cell line, ONE-Glo luciferase, 18 h. The procedure, abridged: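 ERR reporter cell line (NTP) seeded, rested 6 h at 37 C/5% CO2, then pinned with Tox21 compounds in DMSO. After 18 h at 37 C, ONE-Glo luciferase luminescence was read following 30 min at room temperature.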

The nature of assay [17]: qHTS RealTime-Glo MT Cell Viability Assay in HepG2 cells - 24 hour (AID 1224867). Also: nearly all actives have a fitted effect of over 50% in size. A digest of the protocol: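 Compound treatment began 5 h after plating HepG2 cells (600/well) with NanoLuc luciferase and prosubstrate. Plates stayed at 37 C for 40 h; luminescence was captured at six time points, 0 h through 40 h.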
A short description of assay [18]: qHTS RealTime-Glo MT Cell Viability Assay in HEK293 cells - 32 hour (AID 1224868). Also: nearly all actives have a fitted effect of over 50% in size. Also: potency is read from the fitted curve at half-maximal effect. A digest of the protocol:
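Quantitative high-throughput screen of the Tox21 10K library in HEK293: cells and RealTime-Glo reagents plated together, compound added at 5 h, luminescence monitored through 40 h at 37 C.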

Assay [19] can be described thus: A CellTox Green Cytotoxicity Assay to monitor cytotoxicity in HEK293 cells - 0 hour (AID 1224869). Also: nearly all actives have a fitted effect of over 50% in size. The procedure, abridged: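 HEK293 cells premixed with CellTox Green dye were seeded at 600 cells/well and left 5 h at 37 C/5% CO2 before pin transfer of 23 nL compound in DMSO. Fluorescence from dye bound to dead-cell DNA was read during 40 h treatment.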
% is scaled to controls: 0 for no effect and ±100 for the full control effect.

Nuclear receptor subfamily 1 group I member 3 (Homo sapiens), sequence (Q14994 whole entry, looked up): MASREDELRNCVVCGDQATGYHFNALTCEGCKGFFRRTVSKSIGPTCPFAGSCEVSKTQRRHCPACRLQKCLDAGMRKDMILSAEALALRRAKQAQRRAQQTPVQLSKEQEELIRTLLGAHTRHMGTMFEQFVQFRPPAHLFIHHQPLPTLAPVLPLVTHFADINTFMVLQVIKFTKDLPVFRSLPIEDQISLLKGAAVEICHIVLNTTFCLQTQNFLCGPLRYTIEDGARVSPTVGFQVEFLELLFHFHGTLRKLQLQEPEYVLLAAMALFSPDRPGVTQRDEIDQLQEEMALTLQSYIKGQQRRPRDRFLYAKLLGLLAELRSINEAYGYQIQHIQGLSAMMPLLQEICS
Luciferin 4-monooxygenase (Photinus pyralis), sequence (P08659 whole entry, looked up): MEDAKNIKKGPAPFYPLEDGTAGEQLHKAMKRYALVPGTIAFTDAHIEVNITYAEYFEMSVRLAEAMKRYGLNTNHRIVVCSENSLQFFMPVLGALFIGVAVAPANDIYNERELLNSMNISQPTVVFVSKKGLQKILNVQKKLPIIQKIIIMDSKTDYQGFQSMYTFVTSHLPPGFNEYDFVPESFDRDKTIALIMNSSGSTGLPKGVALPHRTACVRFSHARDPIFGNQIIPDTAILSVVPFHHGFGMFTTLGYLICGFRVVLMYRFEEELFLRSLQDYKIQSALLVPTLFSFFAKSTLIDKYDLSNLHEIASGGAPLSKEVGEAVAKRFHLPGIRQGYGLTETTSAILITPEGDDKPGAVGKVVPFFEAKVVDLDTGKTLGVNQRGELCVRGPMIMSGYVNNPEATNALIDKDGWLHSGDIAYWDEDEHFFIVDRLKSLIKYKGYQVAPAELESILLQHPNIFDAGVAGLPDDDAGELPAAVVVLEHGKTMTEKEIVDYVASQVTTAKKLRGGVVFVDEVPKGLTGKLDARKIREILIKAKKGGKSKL
Thyrotropin receptor (Homo sapiens), sequence (P16473 whole entry, looked up): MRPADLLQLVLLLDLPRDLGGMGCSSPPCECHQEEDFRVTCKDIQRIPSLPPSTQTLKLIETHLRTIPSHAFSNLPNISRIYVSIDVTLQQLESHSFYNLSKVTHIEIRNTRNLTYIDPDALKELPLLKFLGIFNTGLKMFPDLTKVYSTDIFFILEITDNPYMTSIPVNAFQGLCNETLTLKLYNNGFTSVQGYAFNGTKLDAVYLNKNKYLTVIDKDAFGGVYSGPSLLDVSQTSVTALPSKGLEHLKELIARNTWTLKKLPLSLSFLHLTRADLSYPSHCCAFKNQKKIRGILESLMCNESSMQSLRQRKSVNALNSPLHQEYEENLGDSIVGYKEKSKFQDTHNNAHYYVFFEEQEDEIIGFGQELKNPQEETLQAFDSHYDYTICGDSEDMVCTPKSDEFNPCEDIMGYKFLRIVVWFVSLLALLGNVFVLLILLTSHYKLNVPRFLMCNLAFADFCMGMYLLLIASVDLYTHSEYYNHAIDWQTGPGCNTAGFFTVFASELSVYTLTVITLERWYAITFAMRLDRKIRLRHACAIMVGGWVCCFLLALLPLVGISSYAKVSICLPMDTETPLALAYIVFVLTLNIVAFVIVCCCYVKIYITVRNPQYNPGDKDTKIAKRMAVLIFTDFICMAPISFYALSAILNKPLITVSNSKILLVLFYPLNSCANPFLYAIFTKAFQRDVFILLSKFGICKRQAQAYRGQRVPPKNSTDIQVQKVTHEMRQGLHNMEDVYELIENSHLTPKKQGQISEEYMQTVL

Consider `COP(=O)(OC)OC`, for which the Potency entry in assay [1], in assay [2], in assay [3], in assay [4], in assay [6] and in [7] was “inactive” in each case. The Potency result in [8], in assay [9], in [10], in [11], in assay [12] and in assay [14] was “inactive” throughout. Moreover, the Potency entry in assay [15], in [17], in [18] and in assay [19] was “inactive” each time. The Potency in assay [5] was 30.9 µM (active) and inactive. Also, the outcome in [13] was inactive. The activity change, positive = activation in [16] (at 92.4 µM (top of the series)) was -30.8% (inactive) and 3.29% (inactive).
`CCC(=O)O[C@H]1CC[C@H]2[C@@H]3CCC4=CC(=O)CC[C@]4(C)[C@H]3CC[C@]12C`: the Potency entry in assay [1], in [2], in [3], in [4], in [5] and in [6] was “inactive” each time. For the same compound, the Potency result in assay [7], in assay [10], in assay [12], in assay [17] and in [19] was “inactive” each time. Moreover, the Potency is 54.9 µM (active) and inactive in assay [11]; 101 µM (active) and inactive in assay [14]; 19.5 µM (active) and 23.9 µM (active) in assay [18]. Further, the call in assay [13] was inactive.
For `N#Cc1cc(Br)c(O)c(Br)c1`, the Potency result in assay [1], in [2], in assay [3], in [4], in assay [5] and in assay [6] was “inactive” each time. The Potency result in [7], in [9], in [10], in assay [11], in assay [17] and in [18] was “inactive” each time. Besides, the Potency entry in [19] is “inactive”. The Potency was 54.4 µM (active) and 41.7 µM (active) in assay [8]; 48.5 µM (active) and 37.1 µM (active) in assay [15]. The compound was called inactive in assay [13]. Moreover, the activity change, positive = activation in assay [16] (at 92.4 µM (top of the series)) is -51.5% (inactive) and -34.9% (inactive).
Take `Cc1cccc(N)c1N`: the Potency result in assay [1], in [3], in assay [4], in assay [5], in assay [7] and in assay [8] was “inactive” throughout. Moreover, the Potency entry in assay [10], in [11], in [14], in [15], in assay [17] and in [19] was “inactive” each time. Moreover, the Potency was 30.6 µM (active) in assay [2]; 59.1 µM (active) and 54.5 µM (active) in [6]; “inactive and 15.4 µM (active)” in [9]. For the same compound, the compound was classed as inactive in assay [13]. The activity change, positive = activation in assay [16] (at 92.4 µM (top of the series)) was 5.31% (inactive) and 103% (active).
As for `C[C@]12CCC(=O)C(O)=C1CC[C@@H]1[C@@H]2CC[C@]2(C)C(=O)CC[C@@H]12`, the Potency entry in [1], in assay [2], in [3], in [4], in assay [5] and in assay [6] was “inactive” in each case. Also, the Potency entry in assay [7], in assay [8], in assay [9], in assay [11], in assay [14] and in [17] was “inactive” each time. Further, the Potency result in [18] and in assay [19] was “inactive” in each case. Moreover, the compound was classed as inactive in assay [13]. Further, the Potency in assay [15] is 54.5 µM (active) and inactive. Also, the activity change, positive = activation in [16] (at 42.5 µM (top of the series)) is -8.87% (inactive); in assay [16] (at 92.4 µM (top of the series)), -37.5% (inactive).
For `O=S(=O)(Oc1ccc(Cl)cc1)c1ccc(Cl)cc1`, the Potency entry in assay [1], in [2], in assay [3], in assay [4], in assay [5] and in [7] was “inactive” each time. Besides, the Potency entry in [8], in assay [9], in assay [10], in assay [11], in assay [15] and in [17] was “inactive” in each case. Moreover, the Potency entry in [18] and in assay [19] was “inactive” each time. In addition, the Potency in [6] was 69.5 µM (active) and 48.6 µM (active). Moreover, the compound was classed as inactive in assay [13]. Moreover, the activity change, positive = activation in [16] (at 92.4 µM (top of the series)) was -19.6% (inactive) and -8.56% (inactive).
